Records with an inconclusive call do not appear. Activity calls are given as the source filed them. Calls follow the shape of the dose curve; as a rule, active = well fitted curve in the direction sought with a large enough effect; inconclusive = small, poorly fitted or top-dose-only effect, or effect the other way, or another doubt; inactive = no such curve, though single readings can be large or run the other way.
Biological target: Epidermal growth factor receptor (Homo sapiens) (UniProt P00533)
Test: Assay for Inhibitors of the ERK Signaling Pathway using a Homogeneous Screening Assay: EGFR T790M Kinase Inhibition
Source text: qHTS Assay for Inhibitors of the ERK Signaling Pathway using a Homogeneous Screening Assay
NIH Chemical Genomics Center [NCGC]
NIH Molecular Libraries Screening Centers Network [MLSCN]
Assay Submitter (PI): Dr. Wei Zheng, NCGC/NIH
The Ras/extracellular-signal-regulated kinase (ERK) mitogen activated protein (MAP) kinase signaling pathway (ERK1/2 cascade) plays is a key role in transmitting signals from the cell surface to the nucleus (Nishida and Gotoh 1993; Chang and Karin, 2001). The cascade is initiated by the small G-protein Ras, which recruits Raf […], where activation occurs. Alternatively, this pathway can be activated by elevating intracellular cAMP.
Activation of the ERK pathway is essential in increased cell division and cell survival. Sustained and constitutive activation of the ERK pathway, however, has been linked to uncontrolled cell proliferation, increased cell survival, and tumor progression. Thus, the ERK has been as an attractive target for cancer chemotherapy in the past few years (Sebolt-Leopold and Herrera, 2004). […]
The HTRF kinase assay (components supplied as kit by Cisbio) was chosen for the EGFR and EGFR mutant enzyme assays that applied the time resolved fluorescence resonance energy transfer (TR-FRET) principle. […]

Sequence of Epidermal growth factor receptor (Homo sapiens) (P00533 whole entry T790M, looked up): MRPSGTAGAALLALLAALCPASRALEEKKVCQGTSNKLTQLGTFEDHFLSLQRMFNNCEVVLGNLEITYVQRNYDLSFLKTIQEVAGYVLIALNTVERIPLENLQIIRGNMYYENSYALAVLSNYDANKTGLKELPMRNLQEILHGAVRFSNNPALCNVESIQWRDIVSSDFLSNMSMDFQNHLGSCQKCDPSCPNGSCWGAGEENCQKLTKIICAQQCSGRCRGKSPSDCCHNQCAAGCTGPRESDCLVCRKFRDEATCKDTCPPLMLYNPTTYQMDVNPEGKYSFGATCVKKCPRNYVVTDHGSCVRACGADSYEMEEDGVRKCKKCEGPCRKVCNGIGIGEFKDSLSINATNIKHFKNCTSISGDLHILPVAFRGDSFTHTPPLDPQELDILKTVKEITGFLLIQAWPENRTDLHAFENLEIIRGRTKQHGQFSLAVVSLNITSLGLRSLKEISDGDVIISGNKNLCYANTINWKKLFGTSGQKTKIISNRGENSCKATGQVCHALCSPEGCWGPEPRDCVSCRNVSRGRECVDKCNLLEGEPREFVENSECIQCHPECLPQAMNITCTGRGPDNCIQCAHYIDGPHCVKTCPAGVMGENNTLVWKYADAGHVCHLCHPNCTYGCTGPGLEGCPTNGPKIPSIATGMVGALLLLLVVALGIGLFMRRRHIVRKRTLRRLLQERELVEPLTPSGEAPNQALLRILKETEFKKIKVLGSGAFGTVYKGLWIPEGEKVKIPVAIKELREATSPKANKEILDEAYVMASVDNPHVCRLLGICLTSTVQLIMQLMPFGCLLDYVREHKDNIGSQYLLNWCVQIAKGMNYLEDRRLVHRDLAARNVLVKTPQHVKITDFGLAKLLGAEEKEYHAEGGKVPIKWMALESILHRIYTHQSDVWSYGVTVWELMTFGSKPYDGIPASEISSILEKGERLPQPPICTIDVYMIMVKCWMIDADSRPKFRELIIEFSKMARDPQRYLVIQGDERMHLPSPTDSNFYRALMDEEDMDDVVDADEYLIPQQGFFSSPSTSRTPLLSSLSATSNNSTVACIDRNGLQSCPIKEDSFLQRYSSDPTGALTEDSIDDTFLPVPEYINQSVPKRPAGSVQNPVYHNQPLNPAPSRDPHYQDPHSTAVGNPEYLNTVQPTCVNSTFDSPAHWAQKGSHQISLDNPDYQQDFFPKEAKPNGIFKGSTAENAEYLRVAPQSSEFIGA

| Structure (SMILES) | outcome |
| --- | --- |
| CCn1nc(-c2ccccc2)nc2c(=O)n(C)c(=O)nc1-2 | inactive |
| Cc1nc2c(=O)n(C)c(=O)nc-2n(C)n1 | inactive |

Source: PubChem BioAssay AID1729 (National Center for Advancing Translational Sciences (NCATS), 2009)
